We go through eight compounds from PubChem BioAssay (NCI).

Among the test systems are RPMI-8226 leukemia; OVCAR-8 ovarian; OVCAR-5 ovarian; OVCAR-4 ovarian; SK-OV-3 ovarian; IGROV1 ovarian; OVCAR-3 ovarian; HS 578T breast; NCI/ADR-RES ovarian; T-47D breast; BT-549 breast; MDA-MB-435 melanoma; SW-620 colon; MCF7 breast; HCT-116 colon; HCC-2998 colon; KM12 colon; SR leukemia.
Common to all, as to test: NCI-60 one-dose screen, 48 h (100 = growth as untreated, 0 = no growth, -100 = all killed)
What all share (details): 10 µM

Compounds without any hit were thinned out: in the full panel of roughly 83,000, 20% have a hit.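 Treatment: one concentration, 48 hours, 96-well format. Scoring: percent growth, with anything below 10 considered active.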 A number with no mark means an inactive call. Activity calls are given as the source filed them.

In the case of `FC(F)(F)c1ccc(-c2ncc(-c3ccc(C(F)(F)F)cc3)c(NCc3cc(C(F)(F)F)cc(C(F)(F)F)c3)n2)cc1`, the growth is 53% in the assay with RPMI-8226 leukemia; 44.5% in the assay on OVCAR-8 ovarian; 79.4% in the assay with OVCAR-5 ovarian; 81.3% with OVCAR-4 ovarian; 82.4% in the assay with SK-OV-3 ovarian; 65.6% in the assay with IGROV1 ovarian. Further, the growth in the assay with OVCAR-3 ovarian was 31.9%; in the assay with HS 578T breast, 71.9%; in the assay on NCI/ADR-RES ovarian it was 68.5%; in the assay on T-47D breast, 28.1%; in the assay with BT-549 breast it was 79.4%; with MDA-MB-435 melanoma it was 68.3%. In addition, the growth was 59.7% with SW-620 colon; 54.9% in the assay on MCF7 breast; 24.4% in the assay on HCT-116 colon; 77.2% with HCC-2998 colon; 44.7% with KM12 colon.
Consider `O=c1oc2cc(OS(=O)(=O)C3CC3)ccc2c2c1CCCCCC2`, for which the growth was 52.7% in the assay on SR leukemia; 82.6% in the assay on OVCAR-8 ovarian; 100% in the assay with OVCAR-5 ovarian; 65.3% with OVCAR-4 ovarian; 89.1% in the assay on SK-OV-3 ovarian; 103% in the assay on IGROV1 ovarian. Further, the growth in the assay with OVCAR-3 ovarian is 68.7%; in the assay with HS 578T breast, 106%; with NCI/ADR-RES ovarian, 68.4%; in the assay on T-47D breast it was 57.6%; in the assay on BT-549 breast, 80.1%; in the assay on MDA-MB-435 melanoma, 94.8%. Moreover, the growth with SW-620 colon is 96.5%; in the assay with MCF7 breast it was 81.6%; in the assay with HCT-116 colon, 82.5%; in the assay with HCC-2998 colon it was 90.8%; in the assay with KM12 colon, 77.8%.
Regarding `CC(=O)Nc1nc(C)c(C(=O)NNC=O)s1`, the growth is 105% in the assay on SR leukemia; 102% in the assay on OVCAR-8 ovarian; 108% in the assay on OVCAR-5 ovarian; 118% in the assay with OVCAR-4 ovarian; 141% with SK-OV-3 ovarian; 13% with IGROV1 ovarian. Also, the growth in the assay on OVCAR-3 ovarian is 98.6%; with HS 578T breast it was 77%; in the assay on NCI/ADR-RES ovarian, 104%; in the assay with T-47D breast, 127%; in the assay on MDA-MB-435 melanoma, 107%; with SW-620 colon, 101%. The growth with MCF7 breast is 92.4%; in the assay with HCT-116 colon, 121%; with HCC-2998 colon, 79.4%; with KM12 colon, 105%.
In the case of `O=C1CC(c2cccc(-c3cccnc3)c2)=Nc2ccc(Br)cc2N1`, the growth with SR leukemia is 51.1%; in the assay on OVCAR-8 ovarian it was 17.2%; with OVCAR-5 ovarian, 91.5%; in the assay on OVCAR-4 ovarian, -4.81% (active); with SK-OV-3 ovarian, 46.5%; with OVCAR-3 ovarian, 45%. Further, the growth in the assay on HS 578T breast is 27.9%; in the assay with NCI/ADR-RES ovarian, 19%; in the assay with T-47D breast, -11.6% (active); with BT-549 breast, -3.46% (active); with MDA-MB-435 melanoma, 43.5%; in the assay with SW-620 colon it was 81.8%. The growth is 23.6% with MCF7 breast, 23% in the assay on HCT-116 colon, 74.8% in the assay with HCC-2998 colon and 49.4% in the assay with KM12 colon.
For the compound `COc1ccc(Nc2ccnc(N3CCN(c4ccnc5cc(Cl)ccc45)CC3)n2)cc1`, the growth with SR leukemia was 1.29% (active); in the assay with OVCAR-8 ovarian, 0.239% (active); in the assay with OVCAR-5 ovarian, 9.98% (active); with OVCAR-4 ovarian, 10.7%; in the assay on SK-OV-3 ovarian it was 12.7%; with IGROV1 ovarian, -0.0353% (active). Besides, the growth in the assay with OVCAR-3 ovarian is 15.8%; with HS 578T breast, 10.4%; in the assay with NCI/ADR-RES ovarian, -2.96% (active); with T-47D breast, -7.73% (active); in the assay with BT-549 breast, -11.5% (active); in the assay with SW-620 colon it was 7.57% (active). Further, the growth is 2.5% (active) in the assay with MCF7 breast, 0.434% (active) in the assay on HCT-116 colon and 2.49% (active) in the assay with KM12 colon.
Regarding `N#C/C(=C/c1cc([N+](=O)[O-])ccc1Cl)C(N)=O`, the growth in the assay with SR leukemia was 8.43% (active); with OVCAR-8 ovarian it was 82.5%; in the assay on OVCAR-5 ovarian it was 107%; with OVCAR-4 ovarian it was 94.2%; in the assay on SK-OV-3 ovarian, 95.5%; in the assay with IGROV1 ovarian, 69.9%. The growth in the assay on OVCAR-3 ovarian was 104%; with HS 578T breast it was 113%; in the assay on NCI/ADR-RES ovarian it was 98.2%; with T-47D breast, 90.4%; in the assay on BT-549 breast, 96.8%; in the assay with MDA-MB-435 melanoma, 71.5%. The growth with SW-620 colon was 46.6%; with MCF7 breast, 57.3%; with HCT-116 colon, 10% (active); in the assay with HCC-2998 colon, 106%; in the assay on KM12 colon it was 91.5%.
Turning to `CC(CNC(Cc1ccccc1)c1ccccc1)NC(Cc1ccccc1)c1ccccc1` (configuration not stated), the growth with SR leukemia is -19.7% (active); in the assay with OVCAR-8 ovarian, 49.5%; in the assay with OVCAR-5 ovarian, 46.3%; in the assay with OVCAR-4 ovarian, 31.7%; with SK-OV-3 ovarian, 81.7%; in the assay on IGROV1 ovarian, 39%. In addition, the growth is 47.3% in the assay on OVCAR-3 ovarian; 75.2% in the assay on HS 578T breast; 50% in the assay with NCI/ADR-RES ovarian; 14.6% with T-47D breast; 60.9% in the assay with BT-549 breast; 63.4% in the assay with MDA-MB-435 melanoma. The growth in the assay on SW-620 colon is 26.4%; in the assay on MCF7 breast it was 8.12% (active); with HCT-116 colon, 13.2%; in the assay with HCC-2998 colon, 20.1%; with KM12 colon, 22.2%.
As to `COc1ccc(-c2nc(-c3ccccc3)c(-c3ccccc3)[nH]2)cc1OC1CCCC1`, the growth was 41.9% in the assay on SR leukemia; 74.9% in the assay with OVCAR-8 ovarian; 82.7% in the assay with OVCAR-5 ovarian; 81.6% in the assay on OVCAR-4 ovarian; 89.3% in the assay with SK-OV-3 ovarian; 105% with IGROV1 ovarian. Also, the growth in the assay with OVCAR-3 ovarian is 81.4%; in the assay on HS 578T breast, 86.5%; in the assay with NCI/ADR-RES ovarian, 79.5%; with T-47D breast, 35.1%; in the assay on BT-549 breast, 81.9%; in the assay with MDA-MB-435 melanoma, 78.9%. Further, the growth in the assay on SW-620 colon is 82.6%; with MCF7 breast, 78.7%; in the assay on HCT-116 colon, 73.6%; in the assay with HCC-2998 colon, 69.7%; with KM12 colon it was 43.5%.
